About 14,000 (4.5%) of roughly 310,000 compounds showed an effect of 50% or more. The effect is printed as a negative number. The list comes from a sample in which strong results are over-represented; it also holds similar structures and randomly drawn compounds.
Biological target: human ether-à-go-go-related gene (hERG) potassium channel (human, UniProt Q12809)
Assay: primary screen, population patch clamp on CHO cells stably expressing hERG; higher = less effect of the substance
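Further: peak tail current of the secondary pulse compared with the same well before compound.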

human ether-à-go-go-related gene (hERG) potassium channel, sequence (Q12809 whole entry, looked up): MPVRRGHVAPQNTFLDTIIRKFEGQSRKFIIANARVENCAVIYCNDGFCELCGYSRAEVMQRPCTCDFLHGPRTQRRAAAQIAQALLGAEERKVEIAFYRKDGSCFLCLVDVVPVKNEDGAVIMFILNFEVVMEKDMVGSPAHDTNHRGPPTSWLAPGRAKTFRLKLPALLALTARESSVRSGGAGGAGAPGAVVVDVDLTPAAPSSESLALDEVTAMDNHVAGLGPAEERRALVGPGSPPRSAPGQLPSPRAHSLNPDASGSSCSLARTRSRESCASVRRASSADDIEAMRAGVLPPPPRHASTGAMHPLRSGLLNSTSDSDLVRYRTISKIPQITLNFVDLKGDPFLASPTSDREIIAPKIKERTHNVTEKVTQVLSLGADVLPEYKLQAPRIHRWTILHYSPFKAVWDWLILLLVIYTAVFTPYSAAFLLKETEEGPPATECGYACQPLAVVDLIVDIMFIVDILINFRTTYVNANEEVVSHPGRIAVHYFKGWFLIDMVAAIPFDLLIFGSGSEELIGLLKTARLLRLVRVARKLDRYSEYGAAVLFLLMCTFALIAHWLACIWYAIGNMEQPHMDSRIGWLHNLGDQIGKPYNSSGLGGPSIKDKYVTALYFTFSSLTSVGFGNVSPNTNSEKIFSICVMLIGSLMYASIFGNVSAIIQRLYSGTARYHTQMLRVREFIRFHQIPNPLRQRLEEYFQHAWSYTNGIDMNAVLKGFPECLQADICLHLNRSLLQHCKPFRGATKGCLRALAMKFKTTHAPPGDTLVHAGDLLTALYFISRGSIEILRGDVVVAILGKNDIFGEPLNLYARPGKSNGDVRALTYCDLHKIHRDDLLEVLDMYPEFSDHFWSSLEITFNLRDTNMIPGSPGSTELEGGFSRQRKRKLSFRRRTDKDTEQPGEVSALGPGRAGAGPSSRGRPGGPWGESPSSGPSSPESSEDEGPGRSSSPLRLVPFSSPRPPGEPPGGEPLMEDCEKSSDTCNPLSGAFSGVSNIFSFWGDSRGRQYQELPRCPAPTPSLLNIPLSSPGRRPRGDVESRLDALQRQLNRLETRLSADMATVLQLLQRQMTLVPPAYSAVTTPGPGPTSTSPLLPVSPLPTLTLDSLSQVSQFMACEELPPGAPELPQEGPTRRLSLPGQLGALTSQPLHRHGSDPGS

Row | Compound | hERG current change (%, negative = inhibition) at 10uM [%]
1 | COC(=O)c1ccc(OC)c(CSc2nnc(COc3ccc(OC)cc3)o2)c1 | -27.1
2 | CCC1(c2ccccc2)NC(=O)N(CC(=O)NC2(C#N)CCCCC2)C1=O (centres unmarked) | 2.94
3 | COc1ccc(-c2nnc(SCc3nnc(-c4ccccc4)o3)n2C)cc1OC | -54.3
4 | COc1cc(/C=C/C(=O)O)cc(S(=O)(=O)Nc2ccccc2Cl)c1OC | 18.8
5 | O=C(NCc1ccccc1)c1ccc(N2CCC3(CC2)CC(c2ccccc2)=NO3)c([N+](=O)[O-])c1 | 5.28
6 | CCOC(=O)c1ccc(Oc2coc3cc(O)ccc3c2=O)cc1 | 17.6
7 | COc1ccc(NC(=O)/C(C#N)=C\c2ccc(OCc3ccc(C(=O)O)cc3)c(OC)c2)cc1 | 3.69
8 | O=C(COC(=O)CSc1ccc([N+](=O)[O-])cc1)NCCCc1ccccc1 | 4.5
9 | COc1ccccc1CNC(=O)c1cccc2c1C(=O)N(Cc1cccnc1)C2 | -70.1
10 | CCCCn1c(SCc2cccc([N+](=O)[O-])c2)nc2ccsc2c1=O | 10
11 | O=C(Nc1ccc(F)cc1F)c1ccc2c(c1)OCCO2 | 15.4
12 | CCc1nc2c(n1O)CCc1nonc1-2 | 4.58
13 | O=C(c1cccc(Cl)c1)C1CCCN(Cc2ccon2)C1 (centres unmarked) | -26.3
14 | O=[N+]([O-])c1cc(Cl)ccc1NCCc1ccccn1 | -16.8
15 | Cc1ccc(CNC(=O)C2CCC(=O)N(CCc3ccccn3)C2)s1 (centres unmarked) | 2.53
16 | COC(=O)c1ccc(CN2CCC(n3nccc3NC(=O)C3CC3)CC2)cc1 | -55.6
17 | Cc1nc2ccc(NC(=O)[C@@H](NC(=O)c3c(F)cccc3F)C(C)C)cc2s1 | 1.84
18 | CN1CCN(c2ccc(S(=O)(=O)N3CCCCC3)cc2NC(=O)CCc2ccccc2)CC1 | -53.3
19 | COc1ccc(-c2cc(C(=O)NC3CCCC3)c3ccccc3n2)cc1 | -21.6
20 | Cc1noc(C)c1S(=O)(=O)Nc1ccc(C(C)C)cc1 | -17.6
21 | COc1ccc(C(=O)Nc2cccc(NC(=O)c3cccs3)c2)cc1OC | 8.5
22 | COc1ccc(CN2CCC(C(=O)N3CCN(c4ccccc4F)CC3)CC2)cc1OC | -37
23 | Cc1nn(CCCC(=O)NC2CCC(C)CC2)c(=O)c2nn(-c3ccccc3)c(C)c12 (centres unmarked) | -5.97
24 | c1ccc(SCCOCCN2CCc3ccccc3C2)cc1 | -75.3

Row | Compound | hERG current change (%, negative = inhibition) at 10uM [%]
25 | Cc1ccc(CNC(=O)c2cc3c(=O)n4ccccc4nc3n(CC3CCCO3)c2=N)cc1 (centres unmarked) | -81.3
26 | CCc1nc2c3cnn(-c4cc(Cl)ccc4C)c3ncn2n1 | 5.24
27 | CCOC(=O)C1CCCN(C(=O)/C=C/c2cccc([N+](=O)[O-])c2)C1 (centres unmarked) | -41.8
28 | CCCCNS(=O)(=O)c1ccc2c(c1)oc(=O)n2CC(=O)OCC | 5.06
29 | Cc1ccc(C(=O)NCC(=O)NC2CCC(C)CC2)s1 (centres unmarked) | 2.47
30 | O=S(=O)(c1ccc(Cl)cc1)c1nc(-c2ccco2)oc1N1CCOCC1 | -55.4
31 | C/C(=N\NC(=O)c1ccc(CN2CCOCC2)cc1)c1ccc([N+](=O)[O-])cc1 | -7.18
32 | CCOC(=O)c1cnc(SCC(=O)Nc2nc(C)c(C)s2)nc1N | -61.9
33 | Cc1nc(NCCN)c(C#N)c2c1COC(C)(C)C2 | 16
34 | Cc1cc(NC(=O)C(C)SCC(=O)OCc2ccc(Cl)cc2Cl)no1 (centres unmarked) | 1.04
35 | COc1ccc(C(=O)N2CCC(C(=O)N3CCN(c4ccccc4)CC3)CC2)cc1 | -48.7
36 | CCC(CC)N1CCN(CCc2ccccc2)C(CCO)C1 (centres unmarked) | -19
37 | O=C(O)C(=O)O.O=[N+]([O-])c1ccc(S(=O)(=O)N(CCCN2CCOCC2)Cc2cccs2)cc1 | -70.6
38 | CC(N=Cc1cc([N+](=O)[O-])ccc1O)c1ccccc1 (centres unmarked) | 11.7
39 | Cc1ccc2c(c1)NCC(C(=O)NC1CCC(C)CC1)O2 (centres unmarked) | 6.16
40 | O=C(CSc1nc2cccnc2n1Cc1ccccc1)N1CCCC1 | -63.7
41 | COc1ccc(-c2nnc(CSc3nc4ccccc4c(=O)n3C)o2)cc1OC | -4.89
42 | CN(C)CCCn1c2c(c(SCC(=O)Nc3ccc4c(c3)OCO4)nc1=O)CCC2 | -10.7
43 | CC1(C)Cc2cccc(OCC(=O)NCc3ccccc3F)c2O1 | -5.79
44 | COc1ccccc1C(=O)N/C(=C/c1ccc(Br)cc1)C(=O)NCCCn1ccnc1 | -87
45 | Cc1c(Cl)cccc1NC(=S)NCc1ccccc1 | 16.5
46 | COc1cccc(OCc2cc(C(=O)NCCN3CCCCC3CO)no2)c1 (centres unmarked) | 2.5
47 | O=C(O)c1cncc(C#Cc2ccccc2)c1 | 1.39
48 | NC(=O)C1CCN(CC(=O)Nc2ccccc2C(=O)NC2CC2)CC1 | 1.42

Row | Compound | hERG current change (%, negative = inhibition) at 10uM [%]
49 | CC(C)(C)NC(=O)Cn1c(SCC(=O)NCc2cccs2)nc2ccccc21 | 6.18
50 | CC(C)N1CCc2c(sc(NC(=O)CCc3ccccc3)c2C(N)=O)C1.Cl | -57.2
51 | Cc1cc(C(=O)CCl)c(C)n1-c1cccc(S(=O)(=O)N2CCOCC2)c1 | -77.4
52 | COC(=O)Cc1ccc(O)c(N)c1 | 9.82
53 | CCOC(=O)C1CCN(CC(=O)Nc2ccc(OC)c(Cl)c2)CC1 | -12.5
54 | O=C(COC(=O)CCc1nc2ccccc2n1-c1ccccc1)Nc1ccc(N2CCCCC2)cc1 | 2.85
55 | CCCN1CCC(=O)N([C@H](CSc2ccc(OC)cc2)c2ccccc2)CC1 | -76.5
56 | CCC(C)NC(=O)c1ccc(CSCc2ccc(Cl)cc2)o1 (centres unmarked) | -38.9
57 | COc1ccccc1CCNC(=O)C1CCC(=O)N(Cc2ccccc2OC)C1 (centres unmarked) | -13.2
58 | O=C(c1cc(-c2ccncc2)nc2ccccc12)N1CCN(S(=O)(=O)/C=C/c2ccccc2)CC1 | -66.6
59 | CC(=O)Oc1ccc(C2OC(=O)c3ccccc3N2C(C)=O)cc1 (centres unmarked) | 1.12
60 | COc1ccccc1-c1nn(-c2ccccc2)cc1C(=O)N1CCN(C(=O)c2ccco2)CC1 | -36
61 | CC(C)C[C@H](NC(=O)c1nc[nH]c1C(=O)N[C@@H](CC(C)C)C(=O)OCc1ccccc1)C(=O)OCc1ccccc1 | 16.2
62 | Cc1[nH]c(=O)[nH]c(=O)c1S(=O)(=O)N1CCOCC1 | 3.26
63 | CCOC(=O)C(NCCCCl)c1ccccc1 (centres unmarked) | 2.53
64 | Cc1cc(C(=O)Nc2ccc(Nc3ccccc3)cc2)ccc1[N+](=O)[O-] | 17.3
65 | CCSc1nnc(-c2cccs2)o1 | 10.1
66 | CN1CCC(=NNC(=O)CN(c2ccc(Oc3ccccc3)cc2)S(C)(=O)=O)CC1 | 9.51
67 | Cc1nn(CC(=O)N2CCN(C34CC5CC(CC(C5)C3)C4)CC2)c(C)c1[N+](=O)[O-] | -1.7
68 | Cc1ccc(C(=O)N/C(=C/c2ccc(-c3cccc([N+](=O)[O-])c3)o2)C(=O)NC(C)(C)C)cc1 | -21.9
69 | CC1(C)OC(=O)C(=CNc2ccccc2)C(=O)O1 | -4.48
70 | Cc1nnc(NC(=O)c2ccccc2Br)s1 | -1.65
71 | CCOC(=O)C1(Cc2ccc(Cl)cc2)CCN(C(=O)c2cc(C)nc(C)n2)CC1 | -38.1
72 | CC(C)(C)C(=O)Nc1ccccc1C(=O)Nc1ccccn1 | 3.65

Row | Compound | hERG current change (%, negative = inhibition) at 10uM [%]
73 | O=C(NCCc1cccc(Cl)c1)C1CCC(=O)N(Cc2ccc(Cl)cc2)C1 (centres unmarked) | -52.3
74 | COc1ccc(OC)c(CN2CCSCC2)c1 | 9.69
75 | CCOC(=O)N1CCN(c2ncc(C(F)(F)F)cc2Cl)CC1 | 21.4
76 | Cc1ccc(C(=O)OCC(=O)N(C)C2CCS(=O)(=O)C2)cc1S(=O)(=O)N1CCCCC1 (centres unmarked) | -16.5
77 | CCc1ccc(C(=O)NC(=S)NCc2cccnc2)cc1 | -40.7
78 | CCc1cccc(OCCOCCN2CCCC2)c1.O=C(O)C(=O)O | -46.1
79 | O=C(c1ccccc1)c1c[nH]c(C(=O)NCCCn2ccnc2)c1 | 5.27
80 | Cc1c(Br)c([N+](=O)[O-])nn1CC(=O)Nc1ccc(C(N)=O)cc1 | -2.84
81 | Cc1ccc(Nc2nc(N)nc(CCl)n2)c(C)c1 | 16.1
82 | COCCn1cnnc1SCC(=O)Nc1cccc(S(=O)(=O)N2CCCCC2)c1 | -17.8
83 | CCOC(=O)C1C(=O)OC2(CCOC(C)(C)C2)C1C(=O)OCC (centres unmarked) | 5.89
84 | CCCCC(=O)Nc1ccc(C(=O)Nc2ccc(OC)cc2[N+](=O)[O-])cc1 | -8.04
85 | NC(=O)c1ccccc1OCC(=O)N1CCc2ccccc2C1 | 8.34
86 | O=C(CNC1CCCCC1)NN=C(c1ccccc1)c1ccccc1 | -59.8
87 | O=C(NCC1CCCN(Cc2cccc(F)c2)C1)c1cccc2ccccc12 (centres unmarked) | -17.6
88 | Cc1ccc(SCCOCCN2CCc3ccccc3C2)cc1 | -60.5
89 | O=C(c1ccoc1)N1CCC(CO)(CCc2ccccc2)CC1 | -28.7
90 | N=c1c(S(=O)(=O)c2ccc(F)cc2)cc2c(=O)n3ccccc3nc2n1CC1CCCO1 (centres unmarked) | -40.8
91 | CCOC(=O)C1CCN(C(=O)C(C)Oc2ccc(Br)cc2)CC1 (centres unmarked) | -16.1
92 | CC(=O)n1cc(N(C(=O)CCl)c2ccccc2)c2ccccc21 | 1.19
93 | Cc1cccc(Nc2nc(-c3c(C)nc4ccccn34)cs2)c1 | 0.479
94 | O=C(C1CC(=O)N(c2ccc(F)cc2)C1)N1CCN(c2ccc(F)cc2)CC1 (centres unmarked) | -73.1
95 | Cc1cccn2c(=O)c3cc(C(=O)NC(C)c4ccccc4)c(=N)n(CCCn4ccnc4)c3nc12 (centres unmarked) | -68.1

Reference: PMC4336329 (PLoS ONE, 2015)
